HEK293 tox – HEK 293 cell cytotoxicity | Potency, µM (series often up to 115 µM), without a hit: at the highest dose activity change, negative = cytotoxicity, most hits filed as inhibitors | 6.6% of 94,000 active | HEK 293 viability, ATP luminescence (CellTiter-Glo), 48-72 h | AID 1345083; also: nearly all actives have a fitted effect of over 60% in size
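Read-out: CellTiter-Glo ATP luminescence. Cells: HEK 293, 250 cells/well. Exposure: 48 or 72 hr, 37 degree Celsius.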
hNpr1 antagonist – human Npr1 receptor antagonism; Potency, µM (titrated, usually from 46.3 µM), for inactives: at the top dose activity change, negative = inhibition, hits mostly inhibitors; AID 1347048; 1.6% of 76,000 active; HEK293 hNpr1 GloSensor cGMP, ANP-stimulated luminescence; calls by dose curve; also: nearly all actives have a fitted effect of over 60% in size
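Compound pre-incubated 30 min at room temperature on GloSensor-loaded HEK293 cells stably carrying hNpr1 and the pGS-40F cGMP biosensor. Stimulation uses hNppA at 0.1 nM final; luminescence is taken at baseline and 20 min post-agonist.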
GPT2 inh – inhibitors of human GPT2 alanine aminotransferase; Q8TD30; 0.25% of 100,000 active; Potency, µM (series often up to 57.7 µM), for inactives: at the highest dose activity change, negative = inhibition, most hits filed as inhibitors; Recombinant GPT2, coupled pyruvate oxidase/HRP Amplex Red fluorescence; also: nearly all actives have a fitted effect of over 60% in size
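Recombinant GPT2 (10ng/uL) with 250uM a-KG and 2mM L-alanine, 30 min at room temperature, in HEPES pH 7.5 buffer. Pyruvate detected by pyruvate oxidase/HRP/Amplex Red fluorescence after 30 min in the dark; AOA (50uM) as positive control.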
3T3 cytotox – kills NIH 3T3 cells | 4.3% of 94,000 active | NIH 3T3 viability, CellTiter-Glo ATP luminescence, 48-72 h | Potency, µM (highest dose often 96.7 µM), for inactives: at the highest dose activity change, negative = cytotoxicity, actives largely listed as inhibitors | AID 1345082; also: nearly all actives have a fitted effect of over 55% in size
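NIH 3T3 cells at 400 cells/well received 23 nL of compound by pintool and were incubated 48 or 72 h at 37 °C. Viability was read as ATP-coupled CellTiter-Glo luminescence.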
FLuc inh – inhibitors of firefly (Photinus pyralis) luciferase. purified P. pyralis luciferase, luminescence, biochemical. Potency, µM (doses to about 115 µM), most hits filed as inhibitors. 2.5% of 76,000 active; also: nearly all actives have a fitted effect of over 65% in size
Target sequence (P08659 whole entry, looked up): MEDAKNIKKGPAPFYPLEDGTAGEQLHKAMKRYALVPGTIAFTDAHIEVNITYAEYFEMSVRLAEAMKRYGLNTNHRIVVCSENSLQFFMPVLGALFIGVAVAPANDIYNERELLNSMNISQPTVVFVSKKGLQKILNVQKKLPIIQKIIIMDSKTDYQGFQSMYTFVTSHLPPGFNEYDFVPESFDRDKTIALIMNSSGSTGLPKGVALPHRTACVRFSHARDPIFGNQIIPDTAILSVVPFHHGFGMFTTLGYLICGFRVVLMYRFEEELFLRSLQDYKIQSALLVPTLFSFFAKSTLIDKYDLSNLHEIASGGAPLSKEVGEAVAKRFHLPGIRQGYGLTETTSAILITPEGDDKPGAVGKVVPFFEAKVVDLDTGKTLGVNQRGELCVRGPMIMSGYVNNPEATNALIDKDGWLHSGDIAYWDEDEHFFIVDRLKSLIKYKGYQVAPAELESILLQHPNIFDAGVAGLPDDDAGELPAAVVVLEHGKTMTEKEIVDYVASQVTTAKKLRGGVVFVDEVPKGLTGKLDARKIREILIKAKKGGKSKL
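Cell-free enzyme assay, 10nM P. pyralis luciferase, luciferin and ATP each at 10uM. Inhibition profiled over a 6-point titration, read as luminescence.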
An asterisk follows results filed as active; i = inactive; ? = inconclusive; / = no result shown; [ ] = dose if it differs, or a comment. Compounds with a hit are over-represented: about 10% of the library has one in this group of screens. Unless noted, calls follow the shape of the dose curve; as a rule, active = well fitted curve in the direction sought with a large enough effect; inconclusive = small, poorly fitted or top-dose-only effect, or another doubt; inactive = no such curve, though single readings can be large; an effect the other way counts as inactive or inconclusive. % is scaled to controls: 0 for no effect and ±100 for the full control effect; potency is read from the fitted curve at half-maximal effect.

SMILES	HEK293 tox	hNpr1 antagonist	GPT2 inh	3T3 cytotox	FLuc inh
Cc1nccn1C(C)CN1C(=O)NC2(CCNCC2)C1=O (stereo not drawn)	i	0%	i	3%	i
Cc1nc(-c2ccccc2)n(Cc2ccc(F)cc2Cl)c(=O)c1CCO	28µM*	-21%	0%	45µM*	i
CCCCN1C(=O)c2ccccc2C(C(=O)Nc2ccccn2)C12CCCC2 (stereo not drawn)	?	0%	-14%	?	i
Cc1cc(C)cc(-c2ccc(CN3CCCC3C(=O)NCc3cccnc3)cc2)c1 (stereo not drawn)	50µM*	/	i	?	/
Cc1nn(-c2ccc(F)cc2)c(C)c1[C@@H]1C=C[C@@H](NC(=O)c2ccco2)C1	?	?	i	?	?
COc1ccc(-c2cc(N3CCN(C(=O)c4ccc(C)cc4C)CC3)n[nH]2)cc1	40µM*	?	5%	?	i
COc1cncc(Nc2cnc3ccc(-c4ccc(OC)c(OC)c4)nn23)c1	63µM*	-12%[70.6 µM]	-3%[88.5 µM]	20µM*	i
O=S(=O)(CCNc1cc(C2CC(O)C2)ncn1)c1ccc(F)cc1 (stereo not drawn)	i	-3%	-9%	5%	i
O=C(C1CCCN([S+](=O)([O-])c2cccc(C(F)(F)F)c2)C1)N1CCC(c2ccccc2)CC1 (stereo not drawn)	?	/	i	?	/
CC1(C)CC(NC(=O)c2cc(Cn3cnc4ccccc43)[nH]n2)CC(C)(C)N1	-7%	-2%	-2%	-3%	i
CC(=O)Nc1ccc(C(=O)NC[C@@H]2C=C(C)[C@H](CC(=O)NCCN3CCOCC3)C[C@H]2C(C)C)cc1	-10%	6%	?	2%	45µM*
Cc1cc(C)c(CNC(=O)c2nc(-c3ccnn3C)cc3c2ccn3C(C)C)c(=O)[nH]1	?	-1%[70.6 µM]	?	89µM*	i
Cc1cccc(CC(=O)N2CCC[C@H](n3c(=O)n(Cc4ccccc4)c4cccnc43)C2)c1	40µM*	?	i	?	i
COc1ccc(-c2cc(C(=O)NCc3ccc(Cl)cc3)c3cnn(C)c3n2)cc1	?	/	i	?	/
CC1(C(=O)NCc2cccnc2)CCCc2cnc(Nc3ccccc3F)nc21 (stereo not drawn)	?	2%[70.6 µM]	?	?	i
COCCCNC(=O)[C@@H]1Cc2cn(Cc3cc(C)on3)c3cccc(c23)[C@H](CC(C)C)N1	35µM*	8%	-1%	?	i
O=C1NC(=NC2CCCCC2)C2(CCN(Cc3cccnc3)C2)N1c1cc(F)cc(F)c1 (stereo not drawn)	-11%	/	-14%	35µM*	/
O=C(NCCc1ccncc1)c1ccc(-c2nnc3ccc(NC(=O)C4CCC4)cn23)cc1	?	4%	-5%	i	?
COc1ccc(CNC(=O)C2CCN(c3nccc(Nc4ccc(OC)cc4)n3)CC2)cc1	45µM*	/	-2%	40µM*	/
O=C(c1nccc2ccccc12)N1CCC2(CC1)CC(Cc1nc(C3CC3)no1)CCO2 (stereo not drawn)	?	-3%	-10%	?	i
CN(C)C(=O)N1CCN(c2nccc(Nc3ccccc3Cl)n2)CC1	?	/	-10%	?	/
CCN(Cc1ccccc1)C(=O)CCC[C@H]1NC[C@@H]2CC1CN(Cc1ccccc1)C2	?	-18%	-18%	?	i
COc1ccc(C2(C(=O)N3CCCN(c4cc(-c5ccc(C)c(C)c5)[nH]n4)CC3)CC2)cc1	25µM*	?	?	32µM*	i
O=S1(=O)c2cccnc2OC(COc2ccccc2)CN1Cc1cccs1 (stereo not drawn)	?	/	i	28µM*	/
CCN(Cc1ccc(C)o1)C(=O)c1ccc2nc(-c3ccc(F)cc3)cn2c1	?	-15%	?	?	40µM*
c1cc2nc(-c3ccsc3)[nH]c2cn1	?	-10%[70.6 µM]	0%[88.5 µM]	?	?
Cc1nc(C2CC(O)C2)cc(N2CCN(c3ccc(F)c(Cl)c3)CC2)n1 (stereo not drawn)	18µM*	?	4%	?	i
